# Tests used:
# Test in all cases: DAPPL (digital affinity profiling via proximity ligation, sequencing); 10 mM Tris-HCl pH 7.5, 50 mM NaCl, 1 mM DTT, 4% glycerol, room temperature, 30 min; GST-TFs on glutathione beads, 16-mer random dsDNA library, 0.1% formaldehyde crosslink after washing; high values mean tight binding
# FEV = target: T1, FEV (Homo sapiens, UniProt Q99581 1-238); details: protein: recombinant; tags: N-terminal GST; dsDNA, one strand shown
# T1 sequence: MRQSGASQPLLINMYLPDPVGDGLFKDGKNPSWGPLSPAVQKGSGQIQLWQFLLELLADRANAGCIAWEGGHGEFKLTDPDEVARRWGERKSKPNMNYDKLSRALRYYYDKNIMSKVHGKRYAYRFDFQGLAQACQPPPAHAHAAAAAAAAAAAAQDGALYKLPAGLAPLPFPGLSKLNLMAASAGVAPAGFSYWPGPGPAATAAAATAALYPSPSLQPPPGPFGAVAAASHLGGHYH
# Outline: (§1)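 Binding signal is each hexamer's read frequency for a factor divided by its frequency in the tag-only sample. The factors were GST-fused human transcription factors from yeast, captured on glutathione beads, DNA-barcoded and pooled with that sample. Pools were incubated with 200 nmole of a random double-stranded 16-mer DNA library in Tris/NaCl/DTT/glycerol buffer at room temperature for 30 min, then washed, crosslinked with 0.1% formaldehyde, proximity-ligated with BsaI/T4 ligase (1 h, 37 °C), PCR-amplified and sequenced on an Illumina NextSeq500.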
# ETV5 = ETV5 (Homo sapiens, UniProt P41161 1-510); details: protein: recombinant; tags: N-terminal GST; dsDNA, one strand shown
# Outline: as §1
# HSF1 = HSF1 (Homo sapiens, UniProt Q00613 1-529); details: protein: recombinant; tags: N-terminal GST; chain copies: 3; dsDNA, one strand shown
# Outline: as §1
# SPIC = target: T2, SPIC (Homo sapiens, UniProt Q8N5J4 1-248); details: protein: recombinant; tags: N-terminal GST; dsDNA, one strand shown
# T2 sequence: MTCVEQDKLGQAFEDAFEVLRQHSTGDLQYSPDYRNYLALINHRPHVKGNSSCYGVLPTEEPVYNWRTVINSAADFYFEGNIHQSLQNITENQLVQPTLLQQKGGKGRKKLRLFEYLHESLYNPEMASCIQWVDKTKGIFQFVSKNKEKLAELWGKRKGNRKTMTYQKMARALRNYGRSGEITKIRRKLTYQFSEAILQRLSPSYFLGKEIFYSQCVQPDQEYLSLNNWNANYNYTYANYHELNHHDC
# Outline: as §1
# ELF4 = ELF4 (Homo sapiens, UniProt Q99607 1-663); details: protein: recombinant; tags: N-terminal GST; dsDNA, one strand shown
# Outline: as §1
# ELK4 = target: T3, ELK4 (Homo sapiens, UniProt P28324-2 1-405); details: protein: recombinant; tags: N-terminal GST; dsDNA, one strand shown
# T3 sequence: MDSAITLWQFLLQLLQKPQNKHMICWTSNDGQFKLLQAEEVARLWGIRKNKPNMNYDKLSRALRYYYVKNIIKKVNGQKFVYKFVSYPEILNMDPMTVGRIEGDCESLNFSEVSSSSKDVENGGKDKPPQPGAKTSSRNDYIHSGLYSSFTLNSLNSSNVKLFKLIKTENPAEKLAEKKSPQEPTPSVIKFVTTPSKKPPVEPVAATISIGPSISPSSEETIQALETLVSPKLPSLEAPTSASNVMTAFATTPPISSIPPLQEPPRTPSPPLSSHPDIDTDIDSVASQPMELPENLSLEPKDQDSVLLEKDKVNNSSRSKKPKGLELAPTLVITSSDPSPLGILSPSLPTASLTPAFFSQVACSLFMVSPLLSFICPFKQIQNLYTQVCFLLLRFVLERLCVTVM
# Outline: as §1
# ETV2 = target: T4, ETV2 (Homo sapiens, UniProt O00321 1-342); details: protein: recombinant; tags: N-terminal GST; dsDNA, one strand shown
# T4 sequence: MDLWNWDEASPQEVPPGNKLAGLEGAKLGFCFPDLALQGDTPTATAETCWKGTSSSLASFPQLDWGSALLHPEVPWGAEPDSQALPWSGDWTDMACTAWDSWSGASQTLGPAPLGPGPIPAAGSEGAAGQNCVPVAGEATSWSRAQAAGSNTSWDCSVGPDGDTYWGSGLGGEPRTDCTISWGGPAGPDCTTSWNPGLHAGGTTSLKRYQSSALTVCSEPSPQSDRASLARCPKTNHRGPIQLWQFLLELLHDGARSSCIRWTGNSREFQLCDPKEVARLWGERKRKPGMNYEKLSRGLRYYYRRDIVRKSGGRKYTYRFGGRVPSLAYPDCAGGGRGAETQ
# Outline: as §1
# ELF3 = target: T5, ELF3 (Homo sapiens, UniProt P78545 1-371); details: protein: recombinant; tags: N-terminal GST; dsDNA, one strand shown
# T5 sequence: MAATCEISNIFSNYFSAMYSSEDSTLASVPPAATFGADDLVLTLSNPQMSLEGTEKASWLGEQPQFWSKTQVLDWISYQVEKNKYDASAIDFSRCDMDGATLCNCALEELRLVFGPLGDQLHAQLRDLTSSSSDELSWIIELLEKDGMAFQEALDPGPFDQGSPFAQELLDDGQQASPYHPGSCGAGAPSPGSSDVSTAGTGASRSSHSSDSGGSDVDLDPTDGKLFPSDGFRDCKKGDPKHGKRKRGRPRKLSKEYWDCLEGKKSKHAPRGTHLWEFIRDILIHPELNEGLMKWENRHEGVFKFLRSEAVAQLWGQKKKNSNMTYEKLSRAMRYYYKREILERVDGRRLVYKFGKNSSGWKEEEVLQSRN
# Outline: as §1
# CRX = CRX (Homo sapiens, UniProt O43186 1-299); details: protein: recombinant; tags: N-terminal GST; dsDNA, one strand shown
# Outline: as §1
# ETV1 = ETV1 (Homo sapiens, UniProt P50549 1-477); details: protein: recombinant; tags: N-terminal GST; dsDNA, one strand shown
# Outline: as §1
# ERF = target: T6, ERF (Homo sapiens, UniProt P50548 1-548); details: protein: recombinant; tags: N-terminal GST; dsDNA, one strand shown
# T6 sequence: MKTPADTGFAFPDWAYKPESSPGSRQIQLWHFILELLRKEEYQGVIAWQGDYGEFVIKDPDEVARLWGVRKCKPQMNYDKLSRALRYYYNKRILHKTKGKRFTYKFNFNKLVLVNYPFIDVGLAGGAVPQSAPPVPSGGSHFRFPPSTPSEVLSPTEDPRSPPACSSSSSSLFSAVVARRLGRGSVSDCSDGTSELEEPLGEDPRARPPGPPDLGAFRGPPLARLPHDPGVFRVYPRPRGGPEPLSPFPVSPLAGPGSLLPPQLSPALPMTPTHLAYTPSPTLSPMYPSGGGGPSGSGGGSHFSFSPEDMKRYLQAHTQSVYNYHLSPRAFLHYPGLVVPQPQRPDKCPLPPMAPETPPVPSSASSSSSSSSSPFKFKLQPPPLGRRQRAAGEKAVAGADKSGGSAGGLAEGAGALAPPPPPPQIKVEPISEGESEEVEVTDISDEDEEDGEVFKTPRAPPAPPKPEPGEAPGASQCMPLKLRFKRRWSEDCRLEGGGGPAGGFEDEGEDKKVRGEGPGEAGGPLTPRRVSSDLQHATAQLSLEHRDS
# Outline: as §1
# ETV3L = target: T7, ETV3L (Homo sapiens, UniProt Q6ZN32 1-361); details: protein: recombinant; tags: N-terminal GST; dsDNA, one strand shown
# T7 sequence: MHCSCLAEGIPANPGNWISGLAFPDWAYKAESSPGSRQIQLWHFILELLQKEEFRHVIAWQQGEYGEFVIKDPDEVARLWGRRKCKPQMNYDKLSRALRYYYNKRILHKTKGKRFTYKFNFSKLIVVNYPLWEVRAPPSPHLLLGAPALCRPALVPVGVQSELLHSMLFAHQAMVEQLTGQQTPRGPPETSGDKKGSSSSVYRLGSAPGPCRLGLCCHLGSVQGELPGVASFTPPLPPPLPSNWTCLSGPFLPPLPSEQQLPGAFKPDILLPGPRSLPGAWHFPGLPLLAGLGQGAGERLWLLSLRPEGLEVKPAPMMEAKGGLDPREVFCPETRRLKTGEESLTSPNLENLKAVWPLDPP
# Outline: as §1
# ETS2 = target: T8, ETS2 (Homo sapiens, UniProt P15036 1-469); details: protein: recombinant; tags: N-terminal GST; dsDNA, one strand shown
# T8 sequence: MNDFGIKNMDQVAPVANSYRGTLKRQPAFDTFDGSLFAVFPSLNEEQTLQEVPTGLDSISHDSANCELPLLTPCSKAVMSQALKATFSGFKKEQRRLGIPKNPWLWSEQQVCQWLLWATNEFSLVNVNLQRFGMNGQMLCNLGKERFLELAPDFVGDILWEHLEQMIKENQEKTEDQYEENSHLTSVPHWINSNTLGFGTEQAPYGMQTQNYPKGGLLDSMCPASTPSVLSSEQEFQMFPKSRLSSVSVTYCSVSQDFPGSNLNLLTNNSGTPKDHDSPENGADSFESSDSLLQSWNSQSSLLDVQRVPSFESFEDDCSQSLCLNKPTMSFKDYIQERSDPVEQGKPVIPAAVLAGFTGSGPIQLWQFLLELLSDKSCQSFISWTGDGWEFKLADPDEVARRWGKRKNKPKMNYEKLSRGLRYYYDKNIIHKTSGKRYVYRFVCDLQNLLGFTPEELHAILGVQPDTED
# Outline: as §1
# SPDEF = target: T9, SPDEF (Homo sapiens, UniProt O95238 1-335); details: protein: recombinant; tags: N-terminal GST; dsDNA, one strand shown
# T9 sequence: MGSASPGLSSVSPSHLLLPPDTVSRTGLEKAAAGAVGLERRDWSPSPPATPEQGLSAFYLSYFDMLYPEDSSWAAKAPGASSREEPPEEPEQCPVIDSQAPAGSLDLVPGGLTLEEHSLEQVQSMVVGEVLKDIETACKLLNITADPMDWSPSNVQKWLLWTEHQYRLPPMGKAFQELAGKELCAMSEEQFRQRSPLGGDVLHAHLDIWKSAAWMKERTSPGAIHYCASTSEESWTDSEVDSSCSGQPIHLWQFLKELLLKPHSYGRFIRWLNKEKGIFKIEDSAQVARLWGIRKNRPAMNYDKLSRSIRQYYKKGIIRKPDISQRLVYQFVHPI
# Outline: as §1
# ETV7 = target: T10, ETV7 (Homo sapiens, UniProt Q9Y603 1-341); details: protein: recombinant; tags: N-terminal GST; dsDNA, one strand shown
# T10 sequence: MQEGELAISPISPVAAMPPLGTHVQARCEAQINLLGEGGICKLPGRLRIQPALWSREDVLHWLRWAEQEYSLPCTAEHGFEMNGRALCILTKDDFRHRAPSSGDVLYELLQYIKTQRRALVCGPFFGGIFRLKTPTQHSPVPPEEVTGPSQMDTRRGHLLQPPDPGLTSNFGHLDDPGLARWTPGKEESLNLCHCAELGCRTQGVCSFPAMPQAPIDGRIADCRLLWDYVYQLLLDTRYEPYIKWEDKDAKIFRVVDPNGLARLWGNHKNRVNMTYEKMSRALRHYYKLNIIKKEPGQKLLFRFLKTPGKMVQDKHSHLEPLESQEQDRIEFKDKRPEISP
# Outline: as §1
# ELF5 = target: T11, ELF5 (Homo sapiens, UniProt Q9UKW6-2 1-255); details: protein: recombinant; tags: N-terminal GST; dsDNA, one strand shown
# T11 sequence: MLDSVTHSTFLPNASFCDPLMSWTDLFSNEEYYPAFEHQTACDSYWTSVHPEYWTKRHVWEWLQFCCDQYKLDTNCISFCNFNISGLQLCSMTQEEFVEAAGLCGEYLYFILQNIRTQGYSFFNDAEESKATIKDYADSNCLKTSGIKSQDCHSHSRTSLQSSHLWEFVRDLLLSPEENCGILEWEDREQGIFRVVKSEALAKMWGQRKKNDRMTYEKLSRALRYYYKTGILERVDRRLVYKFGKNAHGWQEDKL
# Outline: as §1
# ETV3 = target: T12, ETV3 (Homo sapiens, UniProt P41162-2 1-143); details: protein: recombinant; tags: N-terminal GST; dsDNA, one strand shown
# T12 sequence: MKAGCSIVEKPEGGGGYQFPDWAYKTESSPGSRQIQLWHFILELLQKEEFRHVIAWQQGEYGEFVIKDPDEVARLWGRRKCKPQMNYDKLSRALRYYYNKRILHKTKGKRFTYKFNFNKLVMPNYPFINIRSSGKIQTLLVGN
# Outline: as §1
# ETV6 = ETV6 (Homo sapiens, UniProt P41212 1-452); details: protein: recombinant; tags: N-terminal GST; dsDNA, one strand shown
# Outline: as §1
# CRX, sequence (O43186 whole entry): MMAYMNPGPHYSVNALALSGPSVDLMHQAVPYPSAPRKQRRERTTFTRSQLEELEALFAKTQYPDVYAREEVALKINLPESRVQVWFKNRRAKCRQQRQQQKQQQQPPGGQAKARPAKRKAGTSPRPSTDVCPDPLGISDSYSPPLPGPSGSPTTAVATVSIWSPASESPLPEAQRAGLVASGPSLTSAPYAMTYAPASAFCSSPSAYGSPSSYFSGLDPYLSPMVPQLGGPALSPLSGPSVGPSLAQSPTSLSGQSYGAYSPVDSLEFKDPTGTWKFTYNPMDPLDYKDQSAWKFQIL
# ETV6, sequence (P41212 whole entry): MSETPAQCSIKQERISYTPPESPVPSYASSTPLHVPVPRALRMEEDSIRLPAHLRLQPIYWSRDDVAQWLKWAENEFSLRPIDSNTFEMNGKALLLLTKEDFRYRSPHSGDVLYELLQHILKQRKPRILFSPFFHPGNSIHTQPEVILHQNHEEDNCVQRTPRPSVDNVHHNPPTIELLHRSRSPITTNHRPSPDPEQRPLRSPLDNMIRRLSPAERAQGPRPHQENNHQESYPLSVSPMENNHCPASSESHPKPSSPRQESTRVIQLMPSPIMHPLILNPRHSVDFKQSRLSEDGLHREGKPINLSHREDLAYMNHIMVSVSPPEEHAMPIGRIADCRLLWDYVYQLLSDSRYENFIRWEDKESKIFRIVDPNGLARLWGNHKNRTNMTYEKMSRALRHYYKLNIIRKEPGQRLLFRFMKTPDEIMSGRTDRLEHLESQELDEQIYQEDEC
# ELF4, sequence (Q99607 whole entry): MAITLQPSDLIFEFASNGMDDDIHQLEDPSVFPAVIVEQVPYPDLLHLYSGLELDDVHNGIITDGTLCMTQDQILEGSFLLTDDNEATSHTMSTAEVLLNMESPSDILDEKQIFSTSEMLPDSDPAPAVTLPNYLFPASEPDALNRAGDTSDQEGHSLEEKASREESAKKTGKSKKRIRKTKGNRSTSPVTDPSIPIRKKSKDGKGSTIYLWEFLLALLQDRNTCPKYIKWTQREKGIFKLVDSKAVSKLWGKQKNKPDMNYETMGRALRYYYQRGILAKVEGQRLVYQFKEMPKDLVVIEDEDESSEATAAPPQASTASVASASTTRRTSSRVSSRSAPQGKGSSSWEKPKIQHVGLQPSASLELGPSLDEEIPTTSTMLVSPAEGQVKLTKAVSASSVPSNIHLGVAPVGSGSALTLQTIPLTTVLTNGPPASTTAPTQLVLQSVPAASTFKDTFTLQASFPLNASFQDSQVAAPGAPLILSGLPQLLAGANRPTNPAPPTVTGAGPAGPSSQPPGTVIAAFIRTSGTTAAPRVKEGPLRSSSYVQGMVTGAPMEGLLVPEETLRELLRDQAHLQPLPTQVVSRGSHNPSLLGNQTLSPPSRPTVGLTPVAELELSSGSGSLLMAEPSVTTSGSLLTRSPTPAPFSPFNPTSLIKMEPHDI
# ETV1, sequence (P50549 whole entry): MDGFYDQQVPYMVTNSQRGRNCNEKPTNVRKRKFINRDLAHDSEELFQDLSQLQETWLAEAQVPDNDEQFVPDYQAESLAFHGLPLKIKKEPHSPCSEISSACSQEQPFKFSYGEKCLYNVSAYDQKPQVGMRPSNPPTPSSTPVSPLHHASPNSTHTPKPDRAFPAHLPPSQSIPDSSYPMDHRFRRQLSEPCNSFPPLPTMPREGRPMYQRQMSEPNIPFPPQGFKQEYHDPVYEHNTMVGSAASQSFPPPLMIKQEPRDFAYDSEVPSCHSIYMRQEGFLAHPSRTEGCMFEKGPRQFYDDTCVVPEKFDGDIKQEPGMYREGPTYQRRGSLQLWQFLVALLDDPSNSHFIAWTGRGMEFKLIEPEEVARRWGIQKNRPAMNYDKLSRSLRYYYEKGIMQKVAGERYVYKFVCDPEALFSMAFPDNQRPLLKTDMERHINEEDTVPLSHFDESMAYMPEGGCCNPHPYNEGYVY
# HSF1, sequence (Q00613 whole entry): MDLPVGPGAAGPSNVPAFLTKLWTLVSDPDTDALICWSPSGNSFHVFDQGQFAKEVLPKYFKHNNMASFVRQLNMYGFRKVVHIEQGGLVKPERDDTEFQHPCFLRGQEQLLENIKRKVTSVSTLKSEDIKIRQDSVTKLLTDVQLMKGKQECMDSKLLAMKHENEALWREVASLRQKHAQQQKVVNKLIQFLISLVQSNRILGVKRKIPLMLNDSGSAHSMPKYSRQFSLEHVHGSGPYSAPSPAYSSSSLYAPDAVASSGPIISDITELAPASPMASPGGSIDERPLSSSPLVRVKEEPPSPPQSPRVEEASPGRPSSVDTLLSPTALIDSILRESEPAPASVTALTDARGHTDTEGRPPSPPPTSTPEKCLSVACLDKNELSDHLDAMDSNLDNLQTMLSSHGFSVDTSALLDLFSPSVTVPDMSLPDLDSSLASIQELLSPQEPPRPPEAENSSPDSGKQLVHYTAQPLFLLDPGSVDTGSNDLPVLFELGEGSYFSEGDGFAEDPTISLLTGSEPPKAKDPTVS
# ETV5, sequence (P41161 whole entry): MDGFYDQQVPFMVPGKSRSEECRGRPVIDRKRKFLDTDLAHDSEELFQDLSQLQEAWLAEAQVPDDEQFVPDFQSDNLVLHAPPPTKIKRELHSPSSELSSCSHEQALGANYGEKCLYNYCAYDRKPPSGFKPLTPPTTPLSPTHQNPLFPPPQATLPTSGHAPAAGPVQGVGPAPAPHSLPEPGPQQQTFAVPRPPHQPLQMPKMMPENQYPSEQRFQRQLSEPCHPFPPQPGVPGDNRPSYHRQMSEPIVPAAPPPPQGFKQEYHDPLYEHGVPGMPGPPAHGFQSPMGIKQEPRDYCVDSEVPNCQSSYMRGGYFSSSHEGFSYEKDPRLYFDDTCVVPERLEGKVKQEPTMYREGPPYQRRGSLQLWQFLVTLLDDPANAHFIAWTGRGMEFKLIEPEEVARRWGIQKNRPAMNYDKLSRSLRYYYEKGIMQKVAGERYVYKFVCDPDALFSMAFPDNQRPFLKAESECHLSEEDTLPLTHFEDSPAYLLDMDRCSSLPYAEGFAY
sequence,measurement,setting,value
ACAACT,binding signal,FEV,"1.35 fold enrichment (6-mer frequency, TF over GST control)"
same,binding signal,ETV5,"1.32 fold enrichment (6-mer frequency, TF over GST control)"
same,binding signal,HSF1,"1.11 fold enrichment (6-mer frequency, TF over GST control)"
same,binding signal,SPIC,"1.39 fold enrichment (6-mer frequency, TF over GST control)"
same,binding signal,ELF4,"1.36 fold enrichment (6-mer frequency, TF over GST control)"
same,binding signal,ELK4,"1.34 fold enrichment (6-mer frequency, TF over GST control)"
same,binding signal,ETV2,"1.29 fold enrichment (6-mer frequency, TF over GST control)"
same,binding signal,ELF3,"1.42 fold enrichment (6-mer frequency, TF over GST control)"
same,binding signal,CRX,"1.02 fold enrichment (6-mer frequency, TF over GST control)"
same,binding signal,ETV1,"1.27 fold enrichment (6-mer frequency, TF over GST control)"
same,binding signal,ERF,"1.4 fold enrichment (6-mer frequency, TF over GST control)"
same,binding signal,ETV3L,"1.36 fold enrichment (6-mer frequency, TF over GST control)"
same,binding signal,ETS2,"1.39 fold enrichment (6-mer frequency, TF over GST control)"
same,binding signal,SPDEF,"1.43 fold enrichment (6-mer frequency, TF over GST control)"
same,binding signal,ETV7,"1.14 fold enrichment (6-mer frequency, TF over GST control)"
same,binding signal,ELF5,"1.36 fold enrichment (6-mer frequency, TF over GST control)"
same,binding signal,ETV3,"1.35 fold enrichment (6-mer frequency, TF over GST control)"
same,binding signal,ETV6,"1.34 fold enrichment (6-mer frequency, TF over GST control)"

# Source: publication PMC7862700, “An all-to-all approach to the identification of sequence-specific readers for epigenetic DNA modifications on cytosine”
